According to PubChem BioAssay AID1021 (Emory University Molecular Libraries Screening Center, 2008):
Among all 220,000 compounds or so, about 2,100 (0.95%) were called active.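 The calls were made as follows: active = compounds that cut the binding signal by more than half at the single screening dose; inactive = the rest.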 The entries come from a sample that favours actives as a whole.

What follows are compounds tested against Induced myeloid leukemia cell differentiation protein Mcl-1 (Homo sapiens) (UniProt Q07820) (assay: disruptors of Mcl-1 and Bid BH3 peptide – biochemical, TR-FRET, 1536-well, primary screen (AID 1021;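 also: His-tagged Mcl-1 with europium anti-His antibody binding Bid BH3 peptide; 0% = Mcl-1 plus peptide wells and 100% = peptide-only wells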)). Conditions: TR-FRET Mcl-1/Bid-Dy647 peptide binding, at 21.7 µM, stronger effect = higher value.
Induced myeloid leukemia cell differentiation protein Mcl-1 (Homo sapiens), sequence (Q07820 whole entry, looked up): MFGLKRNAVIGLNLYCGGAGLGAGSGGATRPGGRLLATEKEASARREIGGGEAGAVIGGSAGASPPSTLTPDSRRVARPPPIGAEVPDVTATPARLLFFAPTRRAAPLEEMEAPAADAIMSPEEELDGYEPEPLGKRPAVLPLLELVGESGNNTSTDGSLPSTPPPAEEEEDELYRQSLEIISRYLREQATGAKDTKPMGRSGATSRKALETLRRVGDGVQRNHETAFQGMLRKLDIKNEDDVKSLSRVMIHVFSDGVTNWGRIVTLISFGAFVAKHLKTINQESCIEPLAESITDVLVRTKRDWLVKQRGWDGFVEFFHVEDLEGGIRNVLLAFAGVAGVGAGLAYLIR
In the case of `O=C(c1cc2nc(-c3ccccc3)cc(-c3ccccc3)n2n1)N1CCC2(CC1)OCCO2`, the inhibition is reported as 12.9% (inactive). `CN1CCN(Cc2ccc(OC(F)(F)F)cc2)CC1` was tested, and the inhibition was 56.4% (active). With `Cc1cccc(N2C(=O)NC(=O)/C(=C\c3cnn(-c4ccccc4)c3)C2=O)c1` the inhibition was -15.1% (inactive). In the case of `CCc1nnc(NS(=O)(=O)c2ccc(N=Cc3c(O)n(-c4ccccc4)c(=O)[nH]c3=O)cc2)s1`, the inhibition is reported as -3.62% (inactive). For `CC1=C2C(=O)C3C(CC=C4CC(OC5OC(O)C(O)C(O)C5CO)CCC43C)C2CCC12OC1CC(C)CNC1C2C` (stereo not given), the inhibition was -4.26% (inactive). For `COc1ccc(C(=O)C2CCCN(Cc3ccc(C)s3)C2)cc1OC` (stereo not given), the inhibition was -15% (inactive). `O=C1NC(=O)N(c2ccccc2)C(=O)/C1=C/c1ccc([N+](=O)[O-])s1` was tested, and the inhibition was -21.7% (inactive). For `CNC(=O)O/N=C(\N)Cc1csc2ccc(Cl)cc12`, the inhibition was -11.9% (inactive). With `O=c1c2ccccc2nc(/C=C/c2ccco2)n1-c1ccccc1O` the inhibition was -66% (inactive). In the case of `COc1ccccc1CN1CCN(C(=O)Cc2ccccc2)CC1`, the inhibition is reported as 68% (active). For `CN1CCN(Cc2ccccc2C(F)(F)F)CC1`, the inhibition was -13% (inactive). In the case of `CCOc1ccc(CN(CCCl)CCCl)cc1C(=O)OC`, the inhibition is reported as 63.2% (active). With `COc1ccc(-n2c(O)c(C(C)=Nc3ccc4c(c3)CCC4)c(=O)[nH]c2=O)cc1` the inhibition was -2.41% (inactive). `O=C(Cc1ccccc1[N+](=O)[O-])N1CCN(Cc2ccc3c(c2)OCO3)CC1` was tested, and the inhibition was -23.7% (inactive). `O=C1NC(=O)N(c2ccc(F)cc2)C(=O)/C1=C/c1ccc2c(c1)CCCN2Cc1ccccc1` was tested, and the inhibition was 74.2% (active). `O=C(O)COc1ccccc1/C=C1\C(=O)NC(=O)N(CCC2=CCCCC2)C1=O` was tested, and the inhibition was 2.6% (inactive). In the case of `CCOP(=O)(OCC)C(NC(=O)NC)C(N)=O` (stereo not given), the inhibition is reported as -3.96% (inactive). `CC1CCCCN1Cc1cccnc1` (stereo not given) was tested, and the inhibition was 49.3% (inactive). With `CC(=O)Cc1ccc(OC(C)C)cc1` the inhibition was 29.9% (inactive). In the case of `O=C(Cc1ccccc1)N1CCN(C2CCCCCC2)CC1`, the inhibition is reported as 17% (inactive).
